Calls of active or inactive are those of the source. The call rests on the fitted dose curve; in most records, active means well fitted inhibition curve with a large enough effect; inconclusive means small, poorly fitted or top-dose-only effect; inactive means flat fitted curve, though single readings scatter.
What follows are compounds tested against DNA dC->dU-editing enzyme APOBEC-3G (Homo sapiens) (UniProt Q9HC16) (assay: qHTS for inhibitors of Vif-A3G interactions: Validation (AID 588379)). Details: Vif-A3G protein interaction assay; series mostly up to 46.1 µM.
DNA dC->dU-editing enzyme APOBEC-3G (Homo sapiens), sequence (Q9HC16 whole entry, looked up): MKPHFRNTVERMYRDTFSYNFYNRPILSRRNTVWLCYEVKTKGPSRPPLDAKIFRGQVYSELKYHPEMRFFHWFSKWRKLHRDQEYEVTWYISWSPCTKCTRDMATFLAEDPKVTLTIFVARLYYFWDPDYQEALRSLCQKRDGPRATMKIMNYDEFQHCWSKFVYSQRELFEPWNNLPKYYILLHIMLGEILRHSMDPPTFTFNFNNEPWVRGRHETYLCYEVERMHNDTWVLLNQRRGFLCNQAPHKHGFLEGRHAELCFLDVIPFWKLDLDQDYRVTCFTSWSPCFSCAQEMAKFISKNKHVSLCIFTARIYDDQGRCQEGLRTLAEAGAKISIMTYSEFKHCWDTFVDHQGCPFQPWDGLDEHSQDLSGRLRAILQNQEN
Description: The recent discovery and characterization of host restriction factors, which provide a potent defense to invading retroviruses, has provided new targets for antiviral drug development. APOBEC3G (A3G) and APOBEC3F (A3F) are potent cytidine deaminases that block HIV-1 replication; HIV-1 expresses the Vif protein, which counteracts A3G and A3F by binding to them and inducing their proteasomal degradation.
The Vif-A3G and Vif-A3F interactions provide two potential targets for development of small molecules which can interfere with the ability of Vif to degrade A3G or A3F. […] To identify inhibitors that can interfere with Vif mediated degradation of A3G and A3F, we have developed Hela cell lines that stably express A3G or A3F tagged with eYFP at the C-terminal end (A3G-eYFP or A3F-eYFP, respectively) and Vif. In the absence of an inhibitor, Vif induces degradation of A3G-eYFP and A3F-eYFP, and the cells are not fluorescent. In the presence of an inhibitor, it is expected that Vif will be unable to degrade A3G-eYFP and/or A3F-eYFP, resulting in an increase in yellow fluorescence. In this assays Vif A3G was screened against the Molecular Library Small Molecile Repository (MLSMR).
NIH Chemical Genomics Center [NCGC]
NIH Molecular Libraries Probe Centers Network [MLPCN]
Assay Submitter (PI): Vinay Pathak, National Cancer Institute
5 uL of 700 cells/well of A3G-YFP cells are dispensed into black, clear bottom plates. The plates are incubated overnight at 37 deg C. 23 nL of compounds are added by pintool. The plates are incubated overnight at 37 deg C and then read on the TTP Acumen (Ex 488/ Em 500-530).
For `NC(N)=NOCC[C@H](N)C(=O)O`, the outcome was “inactive”.
With `CN1CCC(c2c[nH]c3ccc(O)cc23)CC1` the outcome was “inactive”.
For `N[C@@H](Cn1oc(=O)[nH]c1=O)C(=O)O`, the outcome was “inactive”.
In the case of `O=c1ccc2[nH]cc(C3=CCNCC3)c2[nH]1`, the outcome is reported as “inactive”.
For `Cc1cc(C)cc(C(=O)OC2C[C@H]3CC[C@@H](C2)N3C)c1` (stereo partly specified), the outcome was “inactive”.
In the case of `O=C1C=C2C=C[C@@H]3C[C@@]2(O1)[C@H]1CCCCN31`, the outcome is reported as “inactive”.
With `CCCN(CCC)[C@@H]1CCc2cccc(O)c2C1` the outcome was “inactive”.
In the case of `NCCc1c[nH]c2ccc(C(N)=O)cc12`, the outcome is reported as “inactive”.
With `CC(=O)c1c(O)c(C)c(O)c(Cc2c(O)c3c(c(C(=O)/C=C/c4ccccc4)c2O)OC(C)(C)C=C3)c1O` the outcome was “inactive”.
With `C[N+](C)(C)CC#CCN1CCCC1=O` the outcome was “inactive”.
For `c1ccc2c(c1)[I+]c1ccccc1-2`, the outcome was “inactive”.
With `Cc1[nH]c2ccc(O)cc2c1CCN` the outcome was “inactive”.
With `COc1ccc2c(c1OC)C(=O)OC2C1c2cc3c(cc2CCN1C)OCO3` (stereo unspecified) the outcome was “inactive”.
With `CCCN(CCC)C1Cc2cc(OC)c(OC)cc2C1` the outcome was “inactive”.
For `O=[N+]([O-])c1cc(O)c(O)c([N+](=O)[O-])c1`, the outcome was “inactive”.
In the case of `CC(C)[C@@]1(NC(=O)[C@@H]2C[C@@H]3c4cccc5[nH]cc(c45)C[C@H]3N(C)C2)O[C@@]2(O)[C@@H]3CCCN3C(=O)[C@H](Cc3ccccc3)N2C1=O`, the outcome is reported as “inactive”.

Reference: PubChem BioAssay (NCATS)
